# Test results reported in article PMC4552634, “A New Set of Chemical Starting Points with Plasmodium falciparum Transmission-Blocking Potential for Antimalarial Drug Discovery” (PLoS ONE, 2015).
# Where two headings read alike, the source gives them in different places. About 3,200 (25%) of roughly 13,000 compounds showed an effect of 50% or more. The list shows a part of the results.
# Tested on: P. falciparum stage V gametocytes
# Parameters: BacTiter-Glo ATP luminescence viability of purified stage V gametocytes in 384-well plates, per cent inhibition versus DMSO
# Details: 48 h, 5 µM, inhibitor
SMILES,% Inhibition [%],% Inhibition (% Inhibition) [%]
c1ccc(-c2ccc(CNCCCNc3nc4ccccc4[nH]3)cc2)cc1 [TCMDC-136061],54.24,
CCC1CN(CCCn2c3ccccc3c3ccccc32)C(CC)CN1 (stereo not drawn) [TCMDC-138116],25.71,
CCCNc1ccc2nccc(CCN3CCC(NCc4ccc5c(c4)NC(=O)CS5)CC3)c2n1 [TCMDC-141619],-14.28,
Nc1nccc2ccc(-c3cccc(OCc4ccccc4)c3)cc12 [TCMDC-133430],24.46,
CCC1CN2CCc3c([nH]c4ccccc34)[C@@H]2C[C@@H]1CC1NCCc2cc(OC)c(OC)cc21 (stereo partly drawn) [TCMDC-142008],,-47.66
COc1cc(CNC[C@@H](O)[C@H](Cc2ccccc2)NC(=O)c2cc(OC(C)C)cc(N3CCCS3(=O)=O)c2)cc(OC)c1 [TCMDC-134559],3.73,
CC(=O)c1cccc2c(NC(=O)Nc3ccc4nccc(N5CCN(C)CC5)c4c3)cccc12 [TCMDC-139345],-42.22,
COc1ccc2ncc(F)c(CCN3CCC(NCc4cnc5c(c4)NC(=O)CS5)CC3)c2c1 [TCMDC-134490],87.27,
O=C(Nc1cccc(-c2ccc(-c3nc4ccc(C(F)(F)F)cc4[nH]3)cc2)c1)Nc1ccc(Cl)c(Cl)c1 [TCMDC-133274],-18.31,
CCN1CCN(c2ccc(NC(=O)c3cc4c(C)nn(-c5ccccc5)c4s3)cc2C)CC1 [TCMDC-125105],8.854,
N#Cc1ccc2c(c1)CN(CCCCNC(=O)c1ccc(-c3ccccc3)cc1)CC2 [TCMDC-139091],8.247,
CC(Oc1ccc(Cl)cc1)C(=O)Nc1cc(C(F)(F)F)ccc1-n1cncn1 (stereo not drawn) [TCMDC-125023],17.82,
CS(=O)(=O)N1CC2(CCN(CCC(NC(=S)Nc3ccccc3)c3ccc(Cl)c(Cl)c3)CC2)c2ccccc21 (stereo not drawn) [TCMDC-141770],57.16,
c1cncc(CCNCc2cccc(-c3csc(-c4nc5ccccc5[nH]4)c3)c2)c1 [TCMDC-132878],-19.07,
CCc1sc(CN(CCCNc2cc(=O)c3ccccc3[nH]2)Cc2sc(CC)c(Br)c2-c2ccsc2)c(-c2ccsc2)c1Br [TCMDC-140753],49.24,
NC(=O)Nc1ccc2cn[nH]c2c1 [TCMDC-131601],13.14,
Cc1noc(C)c1-c1cccc(CNCc2ccc(-c3cccc(-c4nc5cc(F)ccc5[nH]4)c3)cc2)c1.O=C(O)C(F)(F)F [TCMDC-133060],13.66,
CC(C)CNC(=O)c1ccnc(-c2ccc(CNCCCc3ccccc3)cc2)c1 [TCMDC-134252],-3.007,
O=C(Nc1cccc(-c2ccc(-c3nc4ccccc4[nH]3)cc2)c1)Nc1ccc2c(c1)OCO2 [TCMDC-133164],-3.868,
COC(=O)c1cccc(CNCc2ccc(-c3ccc(-c4nc5cccc(C)c5[nH]4)s3)cc2)c1.O=C(O)C(F)(F)F [TCMDC-132950],57.35,
CCC(C)NCCC(c1ccccc1)c1ccccc1O (stereo not drawn) [TCMDC-125727],32.82,
CCc1ccc(CN2CCC(CN(C(=O)c3ccccc3)c3ccc(Cl)cc3)CC2)cc1 [TCMDC-135382],136.1,
CCn1c(-c2ccccc2)cc2nnc3ccccc3c21 [TCMDC-138220],3.318,

SMILES,% Inhibition [%],% Inhibition (% Inhibition) [%]
Cc1cc(N(CCN2CCCCC2)CCN2CCCCC2)nc(Nc2ccc(Cl)cc2)n1 [TCMDC-138002],37.36,
O=C(/C=C/c1ccc(-c2ccccc2)cc1)NCCCCCN1CCC(c2c[nH]c3ccccc23)CC1 [TCMDC-139210],111.8,
COc1c(CNCCCCCCNCc2c(OC)c(OC)c3ccccc3c2OC)c(OC)c2ccccc2c1OC [TCMDC-137837],111.1,
Cc1ccc(N(CCC(=N)N)Cc2ccccc2)cc1 [TCMDC-132096],26.05,
COc1cccc(CCN(Cc2ccccc2-c2ccc(CNC3CC(C)(C)NC(C)(C)C3)cc2)C(=O)NC2CCCCC2)c1 [TCMDC-141577],108.7,
CN1CCN(c2cc3c(cc2Cl)CCN3C(=O)Nc2ccc(NC(=O)c3ccc(C(F)(F)F)cc3)cc2)CC1 [TCMDC-139270],-10.1,
CCCC(=O)Nc1ccc(OCCCCN(CC(C)(C)C)c2ccc(C#N)c(C(F)(F)F)c2)cc1 [TCMDC-132784],-2.311,
COCCCNc1sc(S(=O)(=O)c2ccccc2)nc1S(=O)(=O)c1ccc(C)cc1 [TCMDC-125275],-13.04,
CC1(C)CCC(C)(C)c2c1ccc(C1CCN(CCCCNC(=O)c3ccc(-c4ccc(Cl)cc4)cc3)CC1)c2O [TCMDC-135483],86.31,
N#Cc1ccc2c(c1)CN(C1CCC(NC(=O)/C=C/c3cc(C(F)(F)F)cc(C(F)(F)F)c3)CC1)CCC2 (stereo not drawn) [TCMDC-133502],-43.57,
CC(C)C[C@H](Nc1ccnc(NCC2CCCCC2)n1)C(=O)NCCOc1ccccc1 [TCMDC-134712],15.38,
Cc1cc(NCCC(=O)Nc2ccccc2)nc(NCCc2ccccc2)n1 [TCMDC-134772],51,
CCN1CCN(c2cc(C)c3cc(NC(=O)c4cccc([N+](=O)[O-])c4)ccc3n2)CC1 [TCMDC-125577],8.914,
Cc1ccc(S(=O)(=O)NC2=NC(C)(C)N(OCc3ccc(Cl)c(Cl)c3)C(N)=N2)cc1 [TCMDC-131711],22.12,
O=C(/C=C/c1ccc(Cl)c(Cl)c1)NCCCCCN1CCC(NC(=O)Nc2ccc(C(F)(F)F)cc2)CC1 [TCMDC-135723],-19.76,
O=C(Cc1cnc[nH]1)Nc1cccc(-c2ccc(-c3nc4ccccc4[nH]3)cc2)c1 [TCMDC-136947],6.174,
COc1ccc(CNc2cc(C)nc3sc4c(c23)CCC2(C4)OCCO2)cc1 [TCMDC-138981],-1.212,
COc1cccc(C2=CC(C)(C)Oc3cc(OCCN(C)C)ccc32)c1 [TCMDC-131403],8.416,
CC(C)CC1c2[nH]c3ccccc3c(=O)c2CN1C(=O)OC(C)(C)C (stereo not drawn) [TCMDC-134513],44.74,
Cc1nc(N)nc(N)c1OCCCOc1ccccc1Br [TCMDC-131364],-0.5645,
Cc1ccccc1CN1CCCN(Cc2ccc(C(=O)Nc3ccc(Cl)cc3)cc2)CC1 [TCMDC-136402],-5.846,
O=C(Nc1cccc(-c2cccc(-c3nc4ccc(C(F)(F)F)cc4[nH]3)c2)c1)c1ccoc1 [TCMDC-136844],9.594,
Cc1cc(N[C@@H](CC(C)C)C(=O)NC2CCCC2)nc(NCCc2ccc(F)cc2)n1 [TCMDC-134791],99.38,

SMILES,% Inhibition [%],% Inhibition (% Inhibition) [%]
CC(C)CNCc1ccc(-c2cccc(CN(CCN(C)C)C(=O)CCC3CCCC3)c2)cc1 [TCMDC-140553],109.4,
c1ccc(Oc2ccc(Nc3ccnc4ccc(-c5ccccn5)cc34)cc2)cc1 [TCMDC-138118],-22.81,
c1ccc2c(c1)ncc1c3ccccc3[nH]c21 [TCMDC-131258],-7.104,
COc1cc2c(cc1OC)C(C(=O)c1ccccc1)=NCC2.Cl [TCMDC-141993],35.87,
N#Cc1cccc(NC(=O)C2=C(CCc3ccc4c(c3)OCO4)NC(=O)NC2c2cccc(C#N)c2)c1 (stereo not drawn) [TCMDC-136054],65.54,
CCn1cc(C(=O)O)c(=O)c2cc(F)c(N3CCN(S(=O)(=O)c4ccc(N)cc4)CC3)cc21 [TCMDC-125809],2.438,
CN1CCN(c2ccnc3ccc(NC(=O)Cc4ccc(OCc5ccccc5)cc4)cc23)CC1 [TCMDC-139349],24.22,
Cc1cccc2nc(-c3ccc(-c4cccc(CNC5CCN(C)CC5)c4)s3)[nH]c12.O=C(O)C(F)(F)F [TCMDC-132736],105.5,
CCCCCCN1CCCN(Cc2ccc(C(=O)Nc3ccc(CC)cc3)cc2)CC1 [TCMDC-136450],13.19,
CN(c1cc(NC(=O)c2ccc(F)cc2)ccn1)C1CCN(Cc2cccc(C#N)c2)CC1 [TCMDC-134975],15.95,
CC[C@H]1CN2CC[C@H]1C[C@H]2[C@H](O)c1cc(-c2ccc(F)cc2)nc2ccc(OC)cc12 [TCMDC-141195],81.45,
CCCOc1cccc(C(=O)N[C@@H](Cc2ccccc2)[C@H](O)CNCc2cccc(OC)c2)c1 [TCMDC-136707],12.44,
CN(C)CCCNc1ncnc2c1[nH]c1ccc(Cl)cc12 [TCMDC-124579],36.17,
CC(=O)Nc1ccc(CN2CCC(N(C)c3cc(NC(=O)c4cccs4)ccn3)CC2)cc1 [TCMDC-134971],-6.674,
NC(N)=NC(=O)Nc1cc(Cl)c(Cl)c(C(F)(F)F)c1 [TCMDC-137511],-11.78,
CC1CN(c2ccc(NC(=O)c3ccsc3)cc2C(=O)N2CCN(Cc3ccc(C(C)(C)C)cc3)CC2)CC(C)O1 (stereo not drawn) [TCMDC-139281],17.04,
O=C1CN(C(=O)CCC2CCCC2)C(c2ccc(F)cc2)c2cc(F)ccc2N1 (stereo not drawn) [TCMDC-124463],-48.27,
Cc1cccc2nc(-c3ccc(-c4cccc(CNCCN5CCNCC5)c4)cc3)[nH]c12 [TCMDC-132867],101.3,
CCNC(=O)Nc1cccc(-c2cccc(-c3nc4c(C)cccc4[nH]3)c2)c1 [TCMDC-133172],-6.099,
FC(F)(F)c1cccc(NC(=S)NN=Cc2ccccn2)c1 [TCMDC-123509],31.63,
COc1ccc(CN2CCC(N3CC(c4ccccc4)(c4ccccc4)OCC3=O)C2)c(O)c1 (stereo not drawn) [TCMDC-136339],-23.12,
N#Cc1ccc(N[C@@H](CC2CCCCC2)C(=O)NCc2cc(F)c(F)cc2F)c2ccccc12 [TCMDC-136630],-9.58,
N=C(N)c1ccc(Nc2nc(Nc3ccc(-c4ccccc4)cc3)ncc2[N+](=O)[O-])cc1 [TCMDC-136145],99.81,
